Source: PubChem
The list is not random: actives were taken first. Their share in the collection is about 13%.
Pf growth 96h = Primary qHTS for delayed death inhibitors of the malarial parasite plastid, 96 hour incubation; P. falciparum luciferase reporter growth, 96 h; Potency, µM (doses to about 28.7 µM), usual class: inhibitors; hit rate 6.9% among 320,000
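P. falciparum expressing integrated firefly luciferase, in erythrocytes at 2% hematocrit, 0.05% parasitemia, incubated with compounds 96 h at 37 C, 5% CO2. Growth inhibition read as loss of luminescence; two-generation exposure targets delayed-death apicoplast inhibitors.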
HCV inh = qHTS Assay for Inhibitors of Hepatitis C Virus (HCV). Huh7.5.1 HCVcc-Cre infection, luciferase reporter, 44 h. Potency, µM (series often up to 41.8 µM), actives largely listed as inhibitors. hit rate 3.4% among 340,000
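Antiviral activity was scored by luciferase reporter output from cells infected with HCVcc-Cre (~0.5 moi) in presence of compound, 44 h infection period, cells seeded 1,000/well 4 h prior.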
HCMV antiviral = qHTS Assay for inhibitors of the human cytomegalovirus (HCMV) | HFF cells, HCMV-luciferase reporter, 72 h; active compounds read low | activity change, negative = inhibition, % at 57.5 µM | hit rate 4.5% among 410,000; in the data active means activity change below about -60%; inconclusive means no clear call, values can overlap the other calls; inactive means above about -39%
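Compounds were evaluated in HFFs infected with an HCMV luciferase reporter virus (MOI 1 PFU/cell). Luciferase in lysates collected 72 h post infection served as the replication measure.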
Pf growth 48h = Primary qHTS for delayed death inhibitors of the malarial parasite plastid, 48 hour incubation; hit rate 5.9% among 310,000; P. falciparum luciferase growth in erythrocytes, 48 h; Potency, µM (series often up to 28.7 µM), actives largely listed as inhibitors
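Firefly luciferase activity from engineered P. falciparum reports growth; inhibitors lower the luminescent signal. Cultures contained 2% hematocrit erythrocytes at 0.1% final parasitemia.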
Hits are given with their value; . = inactive; ? = inconclusive; / = no result shown. Unless noted, the call rests on the fitted dose curve; in most records, active means well fitted inhibition curve with a large enough effect; inconclusive means small, poorly fitted or top-dose-only effect, or another doubt; inactive means no such curve, though single readings can be large or run the other way.

SMILES	Pf growth 96h	HCV inh	HCMV antiviral	Pf growth 48h
CCOc1ccc(-c2csc(/C(C#N)=C\c3ccc(O)c([N+](=O)[O-])c3)n2)cc1	5.2µM	?	.	?
Cc1oc(-c2ccccc2)nc1CSc1nnc(C)n2c1cc1sccc12	/	/	.	/
COc1ccc2c(c1)[C@H]1[C@H](CO2)[C@H](c2ccccc2)[C@]2(C)C(=O)Nc3cc(Cl)ccc3C(=O)N12	1.9µM	?	/	5.2µM
Cc1[nH]c(=O)[nH]c(=O)c1/C=N/NC(=O)[C@@H](N)CC(C)C	?	?	.	5.2µM
COc1cccc(C2Nc3ccccc3-c3nnc(SCc4ccccc4)nc3O2)c1OC (centres undefined)	/	/	.	/
Cc1ccccc1NC(=O)CN1CCC(n2nnc3ccccc32)CC1	.	.	.	?
CN1CCN(C(=O)CCN2C(=O)/C(=C\c3ccc(F)cc3)SC2=S)CC1	/	?	.	/
COc1ccc(-c2oc3ccc(N4CCOCC4)cc3c2C#CC2(O)CCCCC2)cc1	/	10µM	.	/
O=C(Nc1ccccc1Cl)C1CCN(c2nc3ccccc3[nH]2)CC1	/	/	.	/
CCc1sc(N(C(=O)Cc2ccccc2)c2ccccc2)nc1-c1ccccc1	/	.	.	13µM
CC(=O)Nc1ccc(Sc2ncnc3scc(-c4ccccc4)c23)cc1	?	.	.	.
Fc1ccccc1-c1nc(NCc2ccco2)c2ccccc2n1	.	.	-81	?
CC(=O)N1CCN(c2ccccc2NC(=O)c2ccc(-c3cccc([N+](=O)[O-])c3)o2)CC1	.	?	.	?
COc1ccc(NC(=O)C2CCN(S(=O)(=O)c3cc(-c4noc(C)n4)ccc3C)CC2)cc1	/	/	.	/
Cc1ccccc1CS(=O)(=O)Cc1ccc(C(=O)NCCc2ccc(Cl)cc2)o1	/	/	.	/
CC1CCN(Cc2c(O)ccc3c2O/C(=C\c2ccco2)C3=O)CC1	10µM	.	/	15µM
Cc1ccccc1CC1(CO)CCCN(C(=O)c2ccccc2Cl)C1 (centres undefined)	9.3µM	.	?	.
CCOC(=O)C1=C(C)N=c2sc(=Cc3cc(Cl)c(OCC(=O)O)c(Cl)c3)c(=O)n2C1c1cccc(OC)c1 (centres undefined)	/	/	.	/
CCCCN1C2=NCCCN2c2cc(C)c(C)cc21	13.1µM	?	.	13.1µM
Cc1cc(-n2c(C)nc3ccccc3c2=O)ccc1NC(=O)c1cccc([N+](=O)[O-])c1	/	/	.	/
CCc1ccccc1NC(=O)c1cc(S(=O)(=O)N2CCc3ccccc32)ccc1F	/	/	.	/
O=P(O)(O)C(O)(Cc1cccnc1)P(=O)(O)O	.	/	/	.
Cc1cc(C)n2c(Nc3c(C)cccc3C)c(-c3ccccn3)nc2n1	/	/	-69	/
Cc1cc(C)c(C(=O)N(CCN(C)C)CC2CCCN(Cc3ccccc3F)C2)o1 (centres undefined)	?	.	.	12µM
O=C(Nc1nc2c(s1)CN(Cc1ccccc1)CC2)c1cccc(S(=O)(=O)N2CCc3ccccc32)c1	8.3µM	?	.	?
SMILES	Pf growth 96h	HCV inh	HCMV antiviral	Pf growth 48h
CC(=O)N1C=CN(C(C)=O)C(c2cn(C)c3ccccc23)C1c1cn(C)c2ccccc12 (centres undefined)	.	?	.	3.3µM
CC1CCCCC1NC(=O)CCCn1c(=S)[nH]c2ccccc2c1=O (centres undefined)	15µM	?	.	?
CCN(c1ccccc1)S(=O)(=O)c1ccc(Cl)c(NC(=O)COC(=O)c2ccc(O)cc2)c1	11.7µM	?	.	?
CCc1nnc(NC(=O)C(NC(=O)c2ccccc2Cl)C(C)C)s1 (centres undefined)	.	.	.	.
Cc1ccc(CNS(=O)(=O)c2cc(F)ccc2CN2C(=O)c3cccnc3C2=O)o1	?	.	.	.
COc1ccc(Oc2nc3c(c(=O)n(Cc4ccccc4Cl)c(=O)n3C)n2C)cc1	/	/	.	/
O=C(Nc1cccc(Cl)c1N1CCCC1)c1ccc([N+](=O)[O-])o1	.	?	.	?
CCCCCCCCCCCCCCCC[n+]1ccc(/C=N/O)cc1	1.2µM	?	-97	2.3µM
O=C(c1cccc(S(=O)(=O)N2CCc3ccccc32)c1)N1CCN(c2ccccn2)CC1	?	?	-78	.
CCCN(C(=O)Cn1c(=O)oc2cc(Cl)ccc21)c1ccc(C(C)C)cc1	/	/	.	/
COc1ccccc1NC(=O)c1cc2cc3ccc(OC)c(Cl)c3nc2s1	/	/	.	/
Fc1ccc(COc2ccc(Br)cc2CNCc2ccncc2)cc1	?	10µM	?	8.3µM
O=C(CN1CCN(C2CCCCC2)CC1)Nc1ccc(Br)cc1	.	10µM	.	.
CCOC1OC(=O)C(Cl)=C1Nc1ccc(C)cc1C (centres undefined)	2.3µM	.	.	?
CCOC1OC2C(CO)OC(n3cnc4c(N)ncnc43)C2O1 (centres undefined)	4.7µM	.	.	.
CN(C(=O)c1ccc(NC(=O)Cc2cccc(NC(=O)C3CCCN(C(=O)C4CCCCC4)C3)c2)cc1)C1CCCC1 (centres undefined)	?	.	.	?
COC(=O)CC1COc2ccccc2N1S(=O)(=O)c1ccc(OC)cc1 (centres undefined)	?	.	.	?
CC[C@]12c3[nH]c4ccccc4c3CCN1C(=O)C(CC(=O)NCC13CC4CC(CC(C4)C1)C3)C[C@@H]2C(=O)N1CCN(C(=O)C2CC2)CC1 (some centres undefined)	/	22µM	.	/
c1ccc(-c2noc(-c3cccnc3NCc3ccco3)n2)cc1	/	/	.	/
CC1C(=O)N(Cc2cn(Cc3ccco3)nn2)CCS(=O)(=O)N1Cc1ccc(-c2cccc(N(C)C)c2)cc1 (centres undefined)	/	/	.	/
COc1ccc(-c2ncncc2-c2csc(C)n2)c(O)c1OC	/	.	.	.
Cc1ccc(NC(=O)c2cc(-c3ccco3)on2)cc1C	?	.	.	.
CCOc1ccc(CNC(=O)Cn2c(=O)c3cccn3c3ccc(F)cc32)cc1	/	/	.	/
O=C(Nc1cccc(-c2nc3ncccc3o2)c1)c1ccc(-c2cccc(Cl)c2Cl)o1	/	/	-92	/
Nc1cc(=O)nc(SCC(=O)Nc2ccc(F)cc2)n1-c1ccc(Cl)cc1	/	/	.	/
SMILES	Pf growth 96h	HCV inh	HCMV antiviral	Pf growth 48h
Cc1ccc(NC(=O)Cn2c(SCc3ccc(F)cc3)nc3cccnc32)cc1F	/	/	.	/
COc1ccc(S(=O)(=O)NCCc2sc(-c3cccnc3)nc2C)cc1	/	/	.	/
Cc1cccc(CN2C(=O)c3ccccc3Sc3ccc(C(=O)NCc4ccco4)cc32)c1	/	/	-73	/
COc1ccc(C2SCC(=O)N2CCc2ccc(OC)c(OC)c2)cc1 (centres undefined)	.	11.2µM	-70.7	?
COCCCNC(=S)N/N=C/c1cccc(OC)c1O	?	?	.	0.415µM
CC(C)NC(=S)N/N=C1\CCCCC1C1CCCCC1 (centres undefined)	3.29µM	.	.	/
CCS(=O)(=O)N1CCN(c2ccc(C(=O)NC3C4CC5CC(C4)CC3C5)cc2[N+](=O)[O-])CC1 (centres undefined)	?	?	?	12µM
COc1cc(-c2nnc(SCCOc3ccc(Cl)cc3C)o2)cc(OC)c1OC	/	/	.	/
C=C1CCN(c2ccc(C(=O)NCCC)cc2[N+](=O)[O-])CC1	/	10µM	.	/
CCc1ccc2oc(-c3ccc(NC(=O)c4cccc(Cl)c4Cl)cc3)nc2c1	/	/	-70.1	/
COc1ccc(Cn2c(C(=O)O)c(CNC3CCCCCC3)c3ccc(OC)cc32)cc1	/	/	-100	/
